Test [1] in a line: qHTS assay for small molecule agonists of the p53 signaling pathway (AID 651631; calls by dose curve; further: nearly all actives have a fitted effect of over 15% in size). The method, boiled down:
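Fluorescence intensity from cleaved LiveBLAzer B/G substrate (2 h, room temperature) served as the signal. Beforehand, HCT-116 reporter cells bearing p53 response elements were treated 16 h at 37 °C with DMSO-dissolved compounds.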
For orientation: Quantitative high-throughput screening tests each substance at several concentrations.

The nature of test [2]: qHTS assay for small molecules that induce genotoxicity in human embryonic kidney cells expressing luciferase-tagged ATAD5 (AID 651632). Further: nearly all actives have a fitted effect of over 15% in size. Put shortly:
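Quantitative HTS in HEK293T expressing luciferase-tagged ATAD5, whose levels rise upon DNA damage. Exposure ran 16 hr at 37C and 5% CO2, with luminescence read 30 min after Amplite addition at room temperature.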

A short description of test [3]: qHTS assay for small molecule agonists of the p53 signaling pathway - cell viability (AID 651633; calls by dose curve;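 further: p53RE-bla HCT reporter cells with a stable beta-lactamase p53 reporter; series mostly up to about 83 µM; nearly all actives have a fitted effect of over 30% in size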). The method, boiled down:
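p53RE-bla cells were treated with compound for 16 hours at 37 C. Cytotoxicity was then measured as CellTiter-Glo luminescence after 30 min at room temperature.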

The nature of test [4]: qHTS assay for small molecules that induce genotoxicity in human embryonic kidney cells expressing luciferase-tagged ATAD5 - cell viability (AID 651634; calls by dose curve; further: nearly all actives have a fitted effect of over 25% in size). The method, boiled down:
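After 15.5 hr incubation with compound at 37C, 5% CO2, HEK293T ATAD5-luciferase cells received CellTiter-Fluor reagent; fluorescence intensity was quantified following 30 min at 37C.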

A short description of test [5]: qHTS assay for small molecule disruptors of the mitochondrial membrane potential (AID 720635). Further: potency means the concentration at half of the fitted maximal effect. Put shortly: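 HepG2 cells exposed to compound 1 hr at 37C, then Mito-MPS dye 30 min. Ratio read of aggregate (540/590 nm) versus monomer (490/535 nm) fluorescence.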
A short description of test [6]: qHTS assay to test for compound auto fluorescence at 590 nm (red) in HepG2 cells (AID 720674). The method, boiled down:
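Fluorescence at 590 nm emission following 540 nm excitation was recorded from HepG2 wells one hour after compound transfer, with DMSO-only wells as vehicle and Rose Bengal sodium equivalency as the scale.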

Test [7] is described as follows: qHTS assay to test for compound auto fluorescence at 535 nm (green) in HepG2 cells (AID 720675).
The nature of test [8]: qHTS assay to test for compound auto fluorescence at 460 nm (blue) in HEK293 cells (AID 720678). Put shortly: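 HEK293, 2,000 cells/well, 10% dialyzed FBS; attach 4-5 hr 37C; pin compound or DMSO; o/n 37C/5% CO2; fluorescence 405/460 nm; triamterene-equivalent units.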
Test [9] is described as follows: qHTS assay to test for compound auto fluorescence at 590 nm (red) in HEK293 cells (AID 720679). The method, boiled down: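 Intensity at 540nm excitation and 590nm emission is reported as Rose Bengal sodium-equivalent autofluorescence. Measurements followed overnight exposure (37C, 5% CO2) of HEK293 cells, 2,000 per well, to 23 nL compound.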
Test [10] in a line: qHTS assay to test for compound auto fluorescence at 460 nm (blue) in HEK293 cell free culture (AID 720681). The method, boiled down: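 Compounds were added to cell-free DMEM with 10% FBS and fluorescence read directly. The blue channel used 405 nm excitation and 460 nm emission, with triamterene as the reference fluorophore.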
A short description of test [11]: qHTS assay to test for compound auto fluorescence at 535 nm (green) in HEK293 cell free culture (AID 720682). The method, boiled down:
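Intrinsic compound fluorescence is measured in culture medium containing 10% FBS, with excitation at 485 nm and detection at 535 nm, referenced to fluorescein.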

The nature of test [12]: qHTS assay to test for compound auto fluorescence at 590 nm (red) in HEK293 cell free culture (AID 720683). Put shortly: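 Cell-free wells of DMEM with 10% FBS received compound, and intrinsic fluorescence was read at excitation/emission 540/590 nm. Values expressed as equivalence to Rose Bengal sodium.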
The nature of test [13]: qHTS assay to test for compound auto fluorescence at 590 nm (red) in HepG2 cell free culture (AID 720684). The method, boiled down:
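Rose Bengal sodium served as the reference for red signal. Test compounds were dispensed into serum-containing MEM (10% FBS) without cells, and plates were read at 540/590 nm.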

Test [14] is described as follows: qHTS assay to test for compound auto fluorescence at 460 nm (blue) in HepG2 cell free culture (AID 720685). The method, boiled down:
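Cell-free plates of MEM plus 10% FBS received 23 nL compound or DMSO vehicle; blue-channel (405/460 nm) intensity scored against triamterene as reference fluorophore.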

The nature of test [15]: qHTS assay to test for compound auto fluorescence at 535 nm (green) in HepG2 cell free culture (AID 720686).
A short description of test [16]: qHTS assay to test for compound auto fluorescence at 460 nm (blue) in HepG2 cells (AID 720687). The method, boiled down:
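HepG2 cells in MEM with 10% FBS, attached overnight at 37 C, were exposed to compound or DMSO for 1 hr at 37 C, 5% CO2. Blue fluorescence was read at 405/460 nm, with triamterene as reference fluorophore.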

Test [17] deals with Glucocorticoid receptor (Homo sapiens) (UniProt P04150). Put plainly: qHTS assay to identify small molecule agonists of the glucocorticoid receptor (GR) signaling pathway (AID 720691; active means well fitted activation curve with a large enough effect in the signal ratio in the repeat runs, not every such curve was filed as active; the % refers to the signal ratio). Put shortly:
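Cells: GR-bla HeLa, endogenous GR with stably integrated GRE-beta-lactamase reporter. Treatment 18 h, 37 C, compounds delivered in DMSO. Detection via LiveBLAzer B/G FRET substrate, 2 h RT, fluorescence intensity.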

For test [18] the target is unchanged. Kind of test: qHTS assay to identify small molecule antagonists of the glucocorticoid receptor (GR) signaling pathway (AID 720692; active means well fitted inhibition curve with a large enough effect in the signal ratio in the repeat runs, not every such curve was filed as active; the % refers to the signal ratio). Put shortly:
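Quantitative HTS in antagonist format: HeLa cells expressing endogenous GR and a stably integrated GRE-bla reporter, stimulated with 5 nM dexamethasone (final) alongside test compounds for 18 h.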

Test [19] is described as follows: qHTS assay to test for compound auto fluorescence at 535 nm (green) in HEK293 cells (AID 720680).
Test [20] can be described thus: qHTS assay for small molecule disruptors of the mitochondrial membrane potential - cell viability (AID 720634; calls by dose curve;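 further: human HepG2 liver cancer cells; series mostly up to about 83 µM; nearly all actives have a fitted effect of over 20% in size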). The method, boiled down: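 ATP-based luminescent viability readout (CellTiter-Glo, 30 min, room temperature) in HepG2 cells multiplexed with the m-MPI membrane potential dye; compound exposure lasted 1 hr at 37 C.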

Results filed as inconclusive are left out. Calls of active or inactive are those of the source. Unless noted, the call rests on the fitted dose curve; in most records, active means well fitted curve in the direction sought with a large enough effect in the repeat runs; inconclusive means weak or mixed curves; inactive means no such curve, though single readings can be large; an effect the other way counts as inactive or inconclusive.

Chain of Glucocorticoid receptor (Homo sapiens) (P04150 whole entry, looked up): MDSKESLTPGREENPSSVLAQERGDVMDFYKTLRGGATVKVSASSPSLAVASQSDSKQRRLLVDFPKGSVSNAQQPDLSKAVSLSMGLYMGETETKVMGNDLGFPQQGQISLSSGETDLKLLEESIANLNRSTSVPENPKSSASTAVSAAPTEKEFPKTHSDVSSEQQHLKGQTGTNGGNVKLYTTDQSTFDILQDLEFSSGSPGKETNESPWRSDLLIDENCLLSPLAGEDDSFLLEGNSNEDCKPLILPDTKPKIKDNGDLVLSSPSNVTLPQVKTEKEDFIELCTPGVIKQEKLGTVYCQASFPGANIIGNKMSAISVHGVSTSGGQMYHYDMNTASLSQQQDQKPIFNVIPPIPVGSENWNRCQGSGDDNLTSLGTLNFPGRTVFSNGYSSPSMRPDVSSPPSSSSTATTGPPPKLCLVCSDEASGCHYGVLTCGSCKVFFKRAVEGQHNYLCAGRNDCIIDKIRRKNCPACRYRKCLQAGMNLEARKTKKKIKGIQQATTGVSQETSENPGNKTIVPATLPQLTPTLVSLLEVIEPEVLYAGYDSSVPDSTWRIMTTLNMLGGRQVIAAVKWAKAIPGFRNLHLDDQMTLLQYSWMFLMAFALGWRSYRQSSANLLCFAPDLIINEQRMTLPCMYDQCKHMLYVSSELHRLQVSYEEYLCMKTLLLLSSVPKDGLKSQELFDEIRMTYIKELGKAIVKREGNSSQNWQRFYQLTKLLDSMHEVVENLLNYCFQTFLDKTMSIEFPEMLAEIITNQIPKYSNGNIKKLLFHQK

On to `CCOC(=O)Nc1cccc(OC(=O)Nc2ccccc2)c1`, for which the Potency result in test [1], in test [3], in test [4], in test [17] and in test [18] was “inactive” in each case. In addition, the outcome in test [2], in test [6], in test [7], in [8], in [9] and in [10] was inactive. For the same molecule, the outcome in [11], in test [12], in test [13], in test [14], in test [15] and in test [16] was inactive. Further, the Potency in test [5] was 9.69 µM (active).

With `CCCCS(=O)(=O)Cl`, the Potency result in [1], in [3], in test [4] and in test [17] was “inactive” in each case. Moreover, the call in [2], in [6], in test [8], in [9], in test [19] and in [10] was inactive. Moreover, the molecule was classed as inactive in test [11], in test [12], in test [13], in test [14], in [15] and in test [16].

Consider `O=C(O)C(F)(F)C(F)(F)C(F)(F)C(F)(F)C(F)(F)C(F)(F)F`, for which the Potency result in test [1], in [3] and in test [4] was “inactive” in each case. Moreover, the molecule was called inactive in [2], in [6], in [7], in [8], in test [9] and in test [19]. Besides, the molecule was called inactive in test [10], in [11], in test [12], in test [13], in [14] and in test [15]. In addition, the result in test [16] was inactive.

`NC1(c2ccccc2)CCCCC1`: the Potency result in test [1], in test [3], in [4] and in [20] was “inactive” in each case. Further, the result in test [2], in test [6], in test [8], in test [9], in test [19] and in [10] was inactive. For the same molecule, the call in [11], in test [12], in test [13], in [14], in [15] and in test [16] was inactive.

Consider `O=C(O)CBr`, for which the Potency result in test [1], in test [3] and in test [4] was “inactive” in each case. Also, the molecule was classed as inactive in test [2], in [6], in test [7], in test [8], in test [9] and in [19]. The result in test [10], in [11], in test [12], in test [13], in [15] and in test [16] was inactive.

Turning to `O=c1[nH]oc2c1CCNC2`, the Potency result in [1], in test [3], in test [4], in test [17] and in [18] was “inactive” throughout. For the same molecule, the outcome in [2], in test [6], in test [7], in test [8], in test [9] and in test [19] was inactive. Besides, the molecule was called inactive in [10], in test [11], in [12], in test [13], in [14] and in [15]. For the same molecule, the molecule was classed as inactive in [16].

Take `CC(C)(C)NC[C@H](O)c1ccc(O)cc1Cl`: the Potency result in [1], in test [3], in [4] and in test [20] was “inactive” in each case. For the same molecule, the outcome in [2], in test [7], in test [8], in test [9], in [19] and in [10] was inactive. In addition, the molecule was called inactive in test [11], in test [12], in test [13], in test [15] and in [16].

For `CC(C)c1ccc(O)cc1`, the Potency result in test [1], in test [3], in [4], in test [20] and in test [17] was “inactive” in each case. For the same molecule, the call in test [2], in test [7], in test [8], in [9], in test [10] and in test [11] was inactive. In addition, the result in test [12], in [13], in [15] and in [16] was inactive.

Turning to `CCCOC(=O)Cc1ccc(OCC(=O)N(CC)CC)c(OC)c1`, the Potency result in test [1], in test [3] and in [4] was “inactive” each time. Further, the result in test [2], in [7], in test [8], in test [9], in test [19] and in test [10] was inactive. The molecule was called inactive in [11], in test [12], in [13], in test [14], in test [15] and in [16].

Source of the values: PubChem BioAssay (Tox21).
